{
  "source": "PubChem BioAssay (NCATS)",
  "note": "Results filed as inconclusive are left out. Values without a mark were called inactive. Calls follow the shape of the dose curve; as a rule, active = well fitted inhibition curve with a large enough effect; inconclusive = small, poorly fitted or top-dose-only effect, or effect the other way; inactive = flat fitted curve, though single readings scatter. % is scaled to controls: 0 for no effect and ±100 for the full control effect.",
  "data": [
    {"biological_target": "ATP-dependent 6-phosphofructokinase (Trypanosoma brucei brucei) (UniProt O15648)", "sequence (O15648 whole entry, looked up)": "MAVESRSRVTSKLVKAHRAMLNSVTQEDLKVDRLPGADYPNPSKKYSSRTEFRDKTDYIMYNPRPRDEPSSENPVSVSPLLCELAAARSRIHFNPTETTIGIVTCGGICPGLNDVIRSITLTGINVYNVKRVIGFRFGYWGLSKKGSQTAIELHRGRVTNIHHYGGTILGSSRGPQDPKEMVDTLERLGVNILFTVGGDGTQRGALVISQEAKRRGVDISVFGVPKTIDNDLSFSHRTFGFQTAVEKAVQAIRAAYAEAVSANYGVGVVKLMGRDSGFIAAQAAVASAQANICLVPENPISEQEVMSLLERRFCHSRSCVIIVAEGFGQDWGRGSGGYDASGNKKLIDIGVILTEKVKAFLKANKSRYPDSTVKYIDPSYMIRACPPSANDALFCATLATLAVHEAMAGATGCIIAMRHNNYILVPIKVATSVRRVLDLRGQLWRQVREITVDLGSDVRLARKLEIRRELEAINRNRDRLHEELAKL", "assay": "qHTS Assay to Find Inhibitors of T. brucei phosphofructokinase: hit validation (AID 492961);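 also: luminescence reports ADP formed as PFK phosphorylates fructose-6-phosphate with ATP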", "conditions": "T. brucei PFK, ADP-Glo luminescence; series mostly up to 51.4 µM; activity change, negative = inhibition: at the top concentration", "outline": "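PFK 1.25 nM, F6P 0.5 mM, ATP 0.1 mM, MgCl2 5 mM, 0.1 M TEA pH 8.0, Tween20 0.01%, BSA 0.1%; 45 min RT. ADP-Glo two-step detection, luminescence. qHTS titration; curve fitting with curve-class categorization.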", "values": [
      {"smiles": "N[C@H](CC(=O)O)C(=O)O", "activity change, negative = inhibition": "-4.3%"},
      {"smiles": "CCCCC/C=C\\C/C=C\\C/C=C\\CCCCC(=O)O", "activity change, negative = inhibition": "-10.4%"},
      {"smiles": "CC1CC(O)CC(C)(C)C1", "note": "(stereo unspecified)", "activity change, negative = inhibition": "0%"},
      {"smiles": "CC(=O)[O][Al][O]C(C)=O", "activity change, negative = inhibition": "2.62%"},
      {"smiles": "CC/C(=C(/CC)c1ccc(OP(=O)(O)O)cc1)c1ccc(OP(=O)(O)O)cc1", "activity change, negative = inhibition": "0.82%"},
      {"smiles": "CS(=O)(=O)OCC(O)C(O)COS(C)(=O)=O", "note": "(stereo unspecified)", "activity change, negative = inhibition": "8.1%"},
      {"smiles": "COC(=O)CCC[N+](C)(C)C", "activity change, negative = inhibition": "-7.86%"},
      {"smiles": "CCCCC[C@H](O)/C=C/[C@@H]1[C@H]2C/C(=C/CCCC(=O)O)O[C@H]2C[C@H]1O", "activity change, negative = inhibition": "9.58%"},
      {"smiles": "Cc1ccc(S(=O)(=O)NCl)cc1", "activity change, negative = inhibition": "-8.47%"},
      {"smiles": "CCSc1ccc2c(c1)N(CCCN1CCN(C)CC1)c1ccccc1S2", "activity change, negative = inhibition": "2.95% [at 24.3 µM]"},
      {"smiles": "OCc1ccccc1", "activity change, negative = inhibition": "-5.87%"},
      {"smiles": "Cn1c(=O)c2c(ncn2CCOC(=O)C(C)(C)Oc2ccc(Cl)cc2)n(C)c1=O", "activity change, negative = inhibition": "-8.16%"},
      {"smiles": "O=P(O)(O)OP(=O)(O)OP(=O)(O)O", "activity change, negative = inhibition": "3.06%"},
      {"smiles": "COC(=O)[C@@H](N)CS", "activity change, negative = inhibition": "2.57%"},
      {"smiles": "Cc1c(C)c2c(c(C)c1OC(=O)CCC(=O)O)CC[C@@](C)(CCC[C@H](C)CCC[C@H](C)CCCC(C)C)O2", "activity change, negative = inhibition": "-0.925%"},
      {"smiles": "CN1C(=O)OC(C)(C)C1=O", "activity change, negative = inhibition": "4.53% [at 24.3 µM]"},
      {"smiles": "C[C@]12CCC(=O)C[C@@H]1CC[C@@H]1[C@@H]2CC[C@]2(C)C=CC[C@@H]12", "activity change, negative = inhibition": "10.3%"},
      {"smiles": "OCCCNc1ccccc1", "activity change, negative = inhibition": "-2.68%"},
      {"smiles": "O=C1c2ccccc2C(=O)C1c1ccc(F)cc1", "activity change, negative = inhibition": "-0.422%"},
      {"smiles": "O=C(Nc1ccc(O)cc1)c1ccccc1O", "activity change, negative = inhibition": "-2%"},
      {"smiles": "Cc1ncc(C[n+]2csc(CCO)c2C)c(N)n1", "activity change, negative = inhibition": "8.23% [at 24.3 µM]"},
      {"smiles": "CCc1ncnc2cc(OC)c(OC)cc12", "activity change, negative = inhibition": "6.35%"},
      {"smiles": "NC(=O)[C@@H]1CCCN1C(=O)[C@H](Cc1cnc[nH]1)NC(=O)[C@@H]1CCC(=O)N1", "activity change, negative = inhibition": "-4.27%"},
      {"smiles": "C[Si](C)(C)O[Si](C)(C)C", "activity change, negative = inhibition": "0.801%"},
      {"smiles": "CC(CC=O)CCCC(C)(C)O", "note": "(stereo unspecified)", "activity change, negative = inhibition": "-2%"},
      {"smiles": "C=CC(C)(O)CC/C=C(\\C)CCC=C(C)C", "note": "(stereo unspecified)", "activity change, negative = inhibition": "3.09%"},
      {"smiles": "COc1cc2c(cc1OC)[C@@H](Cc1cc(OC)c(OC)c(OC)c1)[N+](C)(CCCOC(=O)CC/C=C/CCC(=O)OCCC[N+]1(C)CCc3cc(OC)c(OC)cc3[C@H]1Cc1cc(OC)c(OC)c(OC)c1)CC2", "note": "(stereo partly specified)", "activity change, negative = inhibition": "-0.57%"},
      {"smiles": "CC(=O)Nc1ccc(OC(C)=O)cc1", "activity change, negative = inhibition": "8.54%"},
      {"smiles": "CC1(O)CCC(C(C)(C)O)CC1", "note": "(stereo unspecified)", "activity change, negative = inhibition": "6.76%"},
      {"smiles": "COc1ccc(C(=O)CCC(=O)O)c2ccccc12", "activity change, negative = inhibition": "-0.0405%"},
      {"smiles": "CC(C)[C@H](N)C(=O)OCC(CO)OCn1cnc2c(=O)[nH]c(N)nc21", "note": "(stereo partly specified)", "activity change, negative = inhibition": "-1.92%"},
      {"smiles": "Cc1ncc(C[n+]2csc(CCOP(=O)(O)OP(=O)(O)O)c2C)c(N)n1", "activity change, negative = inhibition": "-1.25%"},
      {"smiles": "NC(=O)[C@H]1O[C@@H](O)[C@H](O)[C@@H](O)[C@@H]1O", "activity change, negative = inhibition": "-5.54%"},
      {"smiles": "O=C(O)CCC/C=C\\C[C@@H]1[C@@H](/C=C/[C@@H](O)COc2cccc(Cl)c2)[C@H](O)C[C@@H]1O", "activity change, negative = inhibition": "-18%"},
      {"smiles": "CC(C)(C)CC(C)(C)c1cc(Cc2cc(C(C)(C)CC(C)(C)C)cc(-n3nc4ccccc4n3)c2O)c(O)c(-n2nc3ccccc3n2)c1", "activity change, negative = inhibition": "-4.25%"},
      {"smiles": "CCc1ccc(S(=O)(=O)O)cc1", "activity change, negative = inhibition": "0.799%"}
    ]}
  ]
}
